LmPK act: boosts Leishmania mexicana pyruvate kinase activity | purified LmPK, Kinase-Glo ATP luminescence, 1 h | 290,000 tested, under 10 active | activity change, negative = inhibition, % at 57.5 µM | Q27686 | AID 1722; calls by dose curve
Target sequence (Q27686 whole entry, looked up): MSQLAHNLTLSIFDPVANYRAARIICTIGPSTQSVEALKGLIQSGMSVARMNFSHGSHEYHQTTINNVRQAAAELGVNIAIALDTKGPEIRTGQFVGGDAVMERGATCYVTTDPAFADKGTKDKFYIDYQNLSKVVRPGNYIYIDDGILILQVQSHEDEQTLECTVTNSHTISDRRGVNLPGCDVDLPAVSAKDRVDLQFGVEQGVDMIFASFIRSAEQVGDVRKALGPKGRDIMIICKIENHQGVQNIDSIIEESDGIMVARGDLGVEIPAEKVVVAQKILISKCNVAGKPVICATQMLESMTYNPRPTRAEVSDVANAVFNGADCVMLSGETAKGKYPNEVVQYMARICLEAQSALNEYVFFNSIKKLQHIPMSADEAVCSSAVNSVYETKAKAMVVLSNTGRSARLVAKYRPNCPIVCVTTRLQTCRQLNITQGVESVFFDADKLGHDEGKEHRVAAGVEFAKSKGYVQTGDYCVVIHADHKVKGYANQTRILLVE
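Purified LmPK (0.1 nM) converted ADP (0.1 mM, ~10-fold below Km) plus PEP (0.5 mM, at Km) to ATP over 1 h at room temperature in pH 7.2 imidazole buffer. Generated ATP was read by luciferase luminescence.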
* hit, by the source's call. The list is a sample of the results.

SMILES | LmPK act
Cc1csc(NC(=O)c2cn3ccccc3n2)n1 | -91
Cc1ccccc1-c1nnc(-c2cccs2)o1 | -34
COc1ccc2c(=O)c(-c3ccc4c(c3)OCO4)coc2c1 | -33
Cc1ccc(NCc2n[nH]c(=S)n2-c2ccccc2)c(C)c1 | -38
COc1c(Cl)cccc1-c1cn2ccc(C)cc2n1 | -51
CCc1ccc(C(=O)COC(=O)c2ccccc2OC)cc1 | -31
N/C(=N\OC(=O)c1ccc(Br)o1)c1ccccn1 | -106
O=C1N=c2ccc([N+](=O)[O-])cc2=C1c1sc(=O)[nH]c1O | -32
Cc1nonc1C(=O)N/N=C/c1ccccc1 | -121
O=C(NC(=O)c1ccccc1O)c1ccc2c(c1)CCO2 | -41
Nc1ncccc1OCc1ccc(Cl)c(Cl)c1 | -35
CCCCN(C)C(=O)c1cc2cc3ccc(OC)cc3nc2s1 | -75
O=S(=O)(Nc1ccc(O)c2ccccc12)c1ccc(Br)cc1 | -32
CC(C)C(c1nnnn1Cc1ccc(F)cc1)N1CCN(c2ccc(O)cc2)CC1 (stereo not drawn) | -42
O=[N+]([O-])c1ccc(OCc2n[nH]c(=S)n2-c2ccccc2)cc1 | -30
CN(Cc1ccon1)Cc1cn(C)nc1-c1cccc(Cl)c1 | -110
C/C(=N\OC(=O)c1ccccc1F)c1nccs1 | -44
O=[N+]([O-])c1cnc2nc(-c3ccncc3)nn2c1O | -81
CC1=C/C(=C(\c2cc(C)c(O)c(Br)c2)c2ccccc2S(=O)(=O)O)C=C(Br)C1=O | -93
S=c1[nH]nc(Cn2cnc3ccccc32)n1-c1ccccc1Cl | -44
CCN1/C(=C2\C(=O)N(C)C(=S)N2C)C=Cc2cc(C)ccc21 | -61
c1ccc(CCN(Cc2ccccc2)C2CCN(C3CCCC3)CC2)cc1 | -34
Oc1ccc(CCc2n[nH]c(=S)n2-c2ccc(F)cc2)cc1 | -95
c1ccc(-c2cn3c(n2)-c2ccccc2C3)cc1 | -93
O=c1nc(N/N=C/C=C/c2ccccc2)cn[nH]1 | -32
SMILES | LmPK act
CC(C)OCCCn1c(-c2ccc(Br)cc2)c[nH]c1=S | -64
COc1ccccc1-n1c(CNC(=O)COc2ccccc2)n[nH]c1=S | -50
Cc1cc(N=Nc2ccc(C)c(N=Nc3cc(C)c(N)cc3N)c2)c(N)cc1N | -71
CCc1ccc(NC(=O)Nc2ccsc2C(=O)OC)cc1 | -31
Cc1nonc1C(=O)N/N=C/c1cccc(O)c1 | -79
C=CCN1C(=O)/C(=c2\sc3nc(=O)c(Cc4ccccc4Cl)nn3c2=O)c2ccccc21 | -49
O=C(/C=C/Nc1ccc(Oc2ccccc2)cc1)c1ccco1 | -115
Cc1ccc(C(=O)Nc2ccc(C(=O)N3CCCCC3)cc2)o1 | -42
CCN(CC)c1ccc(/C=C/C(=O)C2C(=O)C=C(C)OC2=O)cc1 (stereo not drawn) | -40
CCOC(=O)c1c(N2C(=O)C=CC2=O)sc(C)c1C | -37
CCCCc1n[nH]c(=S)n1Cc1ccc(C)cc1 | -39
CC1=C(C#N)C(=O)N(C2CCS(=O)(=O)C2)C(=O)/C1=C\c1ccco1 (stereo not drawn) | -31
Cc1nc(-c2ccc(NC(=O)c3ccccc3C)cc2)cs1 | -35
O=C(CBr)c1ccc([N+](=O)[O-])c(CS(=O)(=O)c2ccc(Cl)cc2)c1 | 2
Cc1nc(-c2ccc([N+](=O)[O-])cc2)sc1C(=O)O | -68
C=CC[n+]1ccc(/C=C2\C=Cc3cc(C)ccc3N2CC)c2ccccc21 | -39
CCN(C(=O)COC(=O)c1cccnc1Nc1ccccc1F)C1CCS(=O)(=O)C1 (stereo not drawn) | -53
C=CCn1c(-c2sc3nc(C)cc(C)c3c2N)n[nH]c1=S | -50
O=C(/C=C/c1ccc2c(c1)OCO2)Nc1cccnc1 | -61
CC(C1CC2CCC1C2)n1c(-c2ccco2)n[nH]c1=S (stereo not drawn) | -78
CCc1cc2cc(C)cc(C)c2[nH]c1=S | -32
Oc1ccc(N2CCN(Cc3nc4ccccc4[nH]3)CC2)cc1 | -38
O=C(Nc1ccc(OCc2ccccc2)cc1)Nc1ccccc1C(=O)NCCCN1CCOCC1 | -100
Cc1ccc(Nc2nnc(SCC(=O)NCCN3C(=O)CSC3=O)s2)cc1C | -37
CCOC(=O)C1=C(C)C/C(=N\NC(=O)c2ccccc2O)CC1 | -58
SMILES | LmPK act
Cc1ccc(-c2ccc(=O)n(CCC(=O)N3CCN(c4cccc(C)c4)C(C)C3)n2)cc1 (stereo not drawn) | 4
CC(=O)NC(CSC(CC(=O)c1ccco1)c1ccc(C)cc1)C(=O)O (stereo not drawn) | -44
CCOC(=O)C(=O)Nc1cc(C)on1 | -66
COc1cccc(CSc2nc3ccncc3[nH]2)c1 | -69
CCCCn1c(-c2ccc([N+](=O)[O-])cc2)n[nH]c1=S | -57
COc1cccc(Cc2n[nH]c(=S)n2Cc2ccco2)c1 | -45
COc1cc(N2C(=O)C=CC2=O)c(OC)cc1Cl | -61
Cc1ccc(-c2nc3ccccc3nc2NN)cc1 | -48
Cc1ccccc1C(=O)N/N=C1\SCC(=O)N1Cc1ccco1 | -45
Cc1nc(-c2ccc(NC(=O)c3ccc(Br)o3)cc2)cs1 | -30
CC1C(=O)NN=C1C(=O)N/N=C/c1cccs1 (stereo not drawn) | -49
Cc1nc(NC(=O)c2cccs2)ccc1Br | -42
Cn1c2c(c(=O)[nH]c1=O)C(c1cccc(O)c1)C1=C(N2)c2ccccc2C1=O (stereo not drawn) | -39
CC(C)(C)c1cc(-c2n[nH]c(=S)n2-c2ccc(Cl)cc2)n[nH]1 | -77
CCCCNC(=O)COC(=O)CCC(=O)c1ccc(Cl)cc1 | -32
O=C(NCc1ccccc1)c1cc2ccc(O)cc2oc1=O | -34

Source: PubChem BioAssay (National Center for Advancing Translational Sciences (NCATS))
